Source: the supplement of paper PMC9950053
Counter-ions that a name gives are not always drawn.

The compounds below were run on Danio rerio larvae (5 dpf) (assay: excitability (activity period 17 minus period 16, 1-s interval sound) minus DMSO control (percentage points); higher = more acoustic excitability than DMSO larvae). Conditions: 10 µM; exposure time: 3 h pre-incubation + 3 h imaging.
Description: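 Wild-type 5 dpf zebrafish larvae (n=48 per drug, 96-well plates, 28.5 °C) were exposed to Tocris FDA-approved library compounds at 10 µM (0.1% DMSO) for 3 h before and 3 h during imaging. Images were taken every 6 s during visual (moving coloured lines) and acoustic stimuli, and larvae were tracked with the DeepLabCut-based Z-LaP Tracker. Each behavioural measure is the treated-group mean minus the DMSO vehicle control mean (n=844), in percentage points. This mapping covers compounds with 4-character plate codes.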
For CN1CC2c3ccccc3Oc3ccc(Cl)cc3C2C1 (stereo not given) [Asenapine maleate], the excitability was 14.2. CCCCc1nc(Cl)c(CO)n1Cc1ccc(-c2ccccc2-c2nnn[nH]2)cc1 [Losartan potassium] showed an excitability of 6.79. CC(=O)O[C@H]1C(=O)[C@@]2(C)[C@H]([C@H](OC(=O)c3ccccc3)[C@]3(O)C[C@H](OC(=O)[C@H](O)[C@@H](NC(=O)c4ccccc4)c4ccccc4)C(C)=C1C3(C)C)[C@]1(OC(C)=O)CO[C@@H]1C[C@@H]2O [Taxol] showed an excitability of 2.27. NC(=O)c1ncn([C@@H]2O[C@H](CO)[C@@H](O)[C@H]2O)n1 [Ribavirin] gave an excitability of 3.28. Compound CCOc1cc(CC(=O)N[C@@H](CC(C)C)c2ccccc2N2CCCCC2)ccc1C(=O)O [Repaglinide] has an excitability of 9.5. Work on Cc1c(-c2ccc(O)cc2)n(Cc2ccc(OCCN3CCCCCC3)cc2)c2ccc(O)cc12 [Bazedoxifene acetate] yielded an excitability of 15.4. Cn1nnc2c(C(N)=O)ncn2c1=O [Temozolomide] was tested, and the excitability was 0.618. For Nc1cccc2c1CN(C1CCC(=O)NC1=O)C2=O (stereo not given) [Lenalidomide], the excitability was -1.97. In the case of C[C@]12CCC(=O)C=C1CC[C@@H]1[C@@H]2[C@@H](O)C[C@@]2(C)[C@H]1CC[C@]2(O)C(=O)CO [Hydrocortisone], the excitability is reported as 3.96. With CC(CCc1ccc(O)cc1)NCCc1ccc(O)c(O)c1 (stereo not given) [Dobutamine hydrochloride] the excitability was 9.03. With CC(=O)O[C@]1(C(C)=O)CC[C@H]2[C@@H]3C=C(C)C4=CC(=O)CC[C@]4(C)[C@H]3CC[C@@]21C [Megestrol Acetate] the excitability was 12.4. Work on CC(C)c1ccc2oc3nc(N)c(C(=O)O)cc3c(=O)c2c1 [Amlexanox] yielded an excitability of 5.26. With Nc1nc(Cl)nc2c1ncn2[C@@H]1O[C@H](CO)[C@@H](O)[C@@H]1F [Clofarabine] the excitability was 4.52. With CCOC(=O)[C@H](CCc1ccccc1)N[C@H]1CCc2ccccc2N(CC(=O)O)C1=O [Benazepril hydrochloride] the excitability was 0.927. Work on CCN(CC)CCNC(=O)c1c(C)[nH]c(/C=C2\C(=O)Nc3ccc(F)cc32)c1C [Sunitinib malate] yielded an excitability of 15.8. Work on Cc1ccsc1C(=CCCN1CCC[C@@H](C(=O)O)C1)c1sccc1C [Tiagabine hydrochloride] yielded an excitability of -6.75. COCCCOc1cc(C[C@@H](C[C@H](N)[C@@H](O)C[C@H](C(=O)NCC(C)(C)C(N)=O)C(C)C)C(C)C)ccc1OC [Aliskiren hemifumarate] was tested, and the excitability was 12.7. In the case of CC(=O)NC[C@H]1CN(c2ccc(N3CCOCC3)c(F)c2)C(=O)O1 [Linezolid], the excitability is reported as 6.87. With CC(C)Nc1cccnc1N1CCN(C(=O)c2cc3cc(NS(C)(=O)=O)ccc3[nH]2)CC1 [Delavirdine mesylate] the excitability was 2.93. COc1cc2ncnc(Nc3ccc(F)c(Cl)c3)c2cc1OCCCN1CCOCC1 [Iressa] was tested, and the excitability was 19.5. C=CC(=O)N1CCC[C@@H](n2nc(-c3ccc(Oc4ccccc4)cc3)c3c(N)ncnc32)C1 [Ibrutinib] gave an excitability of -1.71. N#Cc1ccc(C(c2ccc(C#N)cc2)n2cncn2)cc1 [Letrozole] showed an excitability of 0.318. In the case of OCCOCCN1CCN(C2=Nc3ccccc3Sc3ccccc32)CC1 [Quetiapine hemifumarate], the excitability is reported as 9.04. O=C(O[C@@H]1C[C@@H]2C[C@H]3C[C@H](C1)N2CC3=O)c1c[nH]c2ccccc12 [Dolasetron mesylate] gave an excitability of 10.3. Compound CCOc1ccccc1OCCN[C@H](C)Cc1ccc(OC)c(S(N)(=O)=O)c1 [Tamsulosin hydrochloride] has an excitability of 16.7. In the case of Nc1nc2c(ncn2COCCO)c(=O)[nH]1 [Acyclovir], the excitability is reported as 3.35. For Cc1ccc(N(CC2=NCCN2)c2cccc(O)c2)cc1 [Phentolamine Mesylate], the excitability was 15.6. In the case of CN/C(=N\CCSCc1nc[nH]c1C)NC#N [Cimetidine], the excitability is reported as -2.33. CCCc1nc(C(C)(C)O)c(C(=O)O)n1Cc1ccc(-c2ccccc2-c2nnn[nH]2)cc1 [Olmesartan] showed an excitability of 0.0977. OCCN(CCO)c1nc(N2CCCCC2)c2nc(N(CCO)CCO)nc(N3CCCCC3)c2n1 [Dipyridamole] was tested, and the excitability was -2.85. Work on CC#C[C@]1(O)CC[C@H]2[C@@H]3CCC4=CC(=O)CCC4=C3[C@@H](c3ccc(N(C)C)cc3)C[C@@]21C [Mifepristone] yielded an excitability of 5.63. COc1ccc(C[C@@H](C)NC[C@H](O)c2ccc(O)c(NC=O)c2)cc1 [Arformoterol tartrate] showed an excitability of 4.62. Compound Cc1ccccc1C(=O)Nc1ccc(C(=O)N2CCCC(O)c3cc(Cl)ccc32)c(C)c1 (stereo not given) [Tolvaptan] has an excitability of 8.2. Compound NS(=O)(=O)Cc1noc2ccccc12 [Zonisamide] has an excitability of 4.75. With Cc1cccc(C)c1OCC(C)N (stereo not given) [Mexiletine hydrochloride] the excitability was 3.31. For CN(C)CC/C=C1/c2ccccc2COc2ccc(CC(=O)O)cc21 [Olopatadine hydrochloride], the excitability was 5.43. C[C@@H](O[C@H]1OCCN(Cc2n[nH]c(=O)[nH]2)[C@H]1c1ccc(F)cc1)c1cc(C(F)(F)F)cc(C(F)(F)F)c1 [Aprepitant] gave an excitability of 8.09. For CC(C)C(=O)OCC(=O)[C@@]12O[C@H](C3CCCCC3)O[C@@H]1C[C@H]1[C@@H]3CCC4=CC(=O)C=C[C@]4(C)[C@H]3[C@@H](O)C[C@@]12C [Ciclesonide], the excitability was 6.47. Compound C/C(O)=C(\C#N)C(=O)Nc1ccc(C(F)(F)F)cc1 [Teriflunomide] has an excitability of 9.34. CC(C)C(=O)Nc1ccc([N+](=O)[O-])c(C(F)(F)F)c1 [Flutamide] gave an excitability of -5.48.
